The record followed here is PubChem BioAssay (EPA / NIEHS).

Calls of active or inactive are those of the source. The calls were made as follows: active = hit-call score of the fitted dose curve at least 0.9, where 1 is the maximum; inactive = score below 0.9.

Read-out in experiment [1]: Transforming growth factor beta 1 (TGFb1), TGFB1 (gene 7040)
The experiment in a line: BSK_KF3CT_TGFb1: BioMAP Diversity Plus: KF3CT Assay for Transforming growth factor beta 1 (TGFb1) Biomarker Activity (AID 2283072). As to conditions: primary human keratinocytes with fibroblasts; actives raise or lower the signal. The gist of the method: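 Read-out: ELISA for TGF-b1 in keratinocyte/foreskin fibroblast human skin co-culture, 24 h after dosing; bidirectional curve fit vs DMSO baseline; gain or loss of signal scored.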

Read-out in experiment [2]: C-C motif chemokine 2 (Homo sapiens) (UniProt P13500)
Kind of experiment: BSK_KF3CT_MCP1: BioMAP Diversity Plus: KF3CT Assay for Monocyte Chemoattractant Protein 1 (MCP1/CCL2) Biomarker Activity (AID 2283073). As to conditions: primary human keratinocytes with fibroblasts; actives raise or lower the signal. In outline:
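Human keratinocyte plus foreskin fibroblast primary co-culture exposed to chemical for 24 h. MCP-1 levels measured by ELISA. Bidirectional curve fitting relative to DMSO negative control as baseline.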

Read-out in experiment [3]: Matrix Metallopeptidase 9 (MMP9), MMP9 (gene 4318)
Kind of experiment: BSK_KF3CT_MMP9: BioMAP Diversity Plus: KF3CT Assay for Matrix Metallopeptidase 9 (MMP9) Biomarker Activity (AID 2283074).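 As to AC50: MMP9 protein level quantified by ELISA in the co-culture.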 The settings on record: primary human keratinocytes with fibroblasts; actives raise or lower the signal. In outline: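 ELISA read-out of MMP-9 at 24 h post-dosing in a co-culture of human skin keratinocytes and foreskin fibroblasts. Gain or loss of signal was fitted in both directions against DMSO.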

Read-out in experiment [4]: urokinase plasminogen activator (uPA), PLAU (gene 5328)
Kind of experiment: BSK_KF3CT_uPA: BioMAP Diversity Plus: KF3CT Assay for urokinase plasminogen activator (uPA) Biomarker Activity (AID 2283075). The settings on record: primary human keratinocytes with fibroblasts; actives raise or lower the signal. In outline:
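Skin co-culture (keratinocytes + foreskin fibroblasts), human primary; 24 h post-dose; uPA by ELISA; gain/loss fit vs DMSO baseline.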

Read-out in experiment [5]: CD40, CD40 (gene 958)
The experiment in a line: BSK_LPS_CD40: BioMAP Diversity Plus: LPS Assay for CD40 Biomarker Activity (AID 2283076). The settings on record: primary human HUVEC with PBMC; actives raise or lower the signal. In outline:
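Primary human umbilical vein endothelial cells co-cultured with peripheral blood mononuclear cells, LPS-stimulated, were dosed with chemical and read 24 h later. CD40 levels were measured by ELISA and fitted bidirectionally against DMSO as negative control and baseline.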

Read-out in experiment [6]: E-selectin (Homo sapiens) (UniProt P16581)
Kind of experiment: BSK_LPS_Eselectin: BioMAP Diversity Plus: LPS Assay for Eselectin Biomarker Activity (AID 2283077). As to conditions: primary human HUVEC with PBMC; actives raise or lower the signal. The gist of the method: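 Human umbilical vein endothelial cells co-cultured with peripheral blood mononuclear cells under LPS stimulation; E-selectin measured by ELISA 24 h after chemical dosing. Activity fitted bidirectionally against DMSO as negative control and baseline.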

Read-out in experiment [7]: Interleukin-8 (IL8), CXCL8 (gene 3576)
Kind of experiment: BSK_LPS_IL8: BioMAP Diversity Plus: LPS Assay for Interleukin-8 (IL8) Biomarker Activity (AID 2283078). As to conditions: primary human HUVEC with PBMC; actives raise or lower the signal. In outline: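 Human umbilical vein endothelial cells co-cultured with PBMC were stimulated with LPS; IL-8 levels were measured by ELISA 24 h after chemical dosing. Activity was fitted bidirectionally against DMSO as negative control and baseline.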

Experiment [8] can be described thus: BSK_LPS_SRB: Viability Assessment in the BioMAP Diversity Plus: LPS Assay (AID 2283079).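 Also: total protein by sulforhodamine B absorbance as a cytotoxicity measure; measured one day after compound addition.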 As to conditions: primary human HUVEC with PBMC. In outline: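 Human umbilical vein endothelial cells co-cultured with PBMC (LPS system) were dosed for 24 h. Total protein was stained with 0.1% sulforhodamine B after 10% TCA fixation, read at 560 nm, and fitted bidirectionally against DMSO baseline.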

Read-out in experiment [9]: Interleukin-1 alpha (IL1a), IL1A (gene 3552)
Kind of experiment: BSK_LPS_IL1a: BioMAP Diversity Plus: LPS Assay for Interleukin-1 alpha (IL1a) Biomarker Activity (AID 2283080). The settings on record: primary human HUVEC with PBMC; actives raise or lower the signal. The gist of the method:
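Human umbilical vein endothelial cells co-cultured with peripheral blood mononuclear cells were LPS-stimulated and exposed to test chemicals for 24 h. IL-1 alpha was quantified by ELISA, with bidirectional curve fitting against DMSO as the negative control and baseline.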

Read-out in experiment [10]: Monocyte Chemoattractant Protein-1 (MCP1), CCL2 (gene 6347)
The experiment in a line: BSK_LPS_MCP1: BioMAP Diversity Plus: LPS Assay for Monocyte Chemoattractant Protein-1 (MCP1) Biomarker Activity (AID 2283081). The settings on record: primary human HUVEC with PBMC; actives raise or lower the signal. In outline: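 HUVEC plus PBMC co-culture (human primary cells, LPS system) exposed to test chemical for 24 h; MCP-1 measured by ELISA. Bidirectional curve fitting against DMSO baseline; parallel SRB total-protein staining flags overt cytotoxicity.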

The nature of experiment [11]: BSK_LPS_PGE2: BioMAP Diversity Plus: LPS Assay for Prostaglandin E2 (PGE2) Biomarker Activity (AID 2283082).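 As to AC50: secreted prostaglandin E2 measured by ELISA in LPS-stimulated co-culture.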 As to conditions: primary human HUVEC with PBMC; actives raise or lower the signal. The gist of the method:
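ELISA read-out of PGE2 from human umbilical vein endothelial cells co-cultured with peripheral blood mononuclear cells under LPS, 24 h post-dose. Gain or loss of signal scored relative to DMSO baseline.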

Read-out in experiment [12]: Macrophage colony-stimulating factor (MCSF), CSF1 (gene 1435)
The experiment in a line: BSK_LPS_MCSF: BioMAP Diversity Plus: LPS Assay for Macrophage colony-stimulating factor (MCSF) Biomarker Activity (AID 2283083). As to conditions: primary human HUVEC with PBMC; actives raise or lower the signal. The gist of the method:
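Human umbilical vein endothelial cells co-cultured with peripheral blood mononuclear cells were exposed to compound for 24 h. M-CSF levels were measured by ELISA, and bidirectional curve fitting used DMSO as the negative control and baseline.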

Read-out in experiment [13]: Tissue Factor, F3 (gene 2152)
Kind of experiment: BSK_LPS_TissueFactor: BioMAP Diversity Plus: LPS Assay for Tissue Factor Biomarker Activity (AID 2283084). The settings on record: primary human HUVEC with PBMC; actives raise or lower the signal. The gist of the method:
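Human umbilical vein endothelial cells co-cultured with peripheral blood mononuclear cells were dosed and stimulated with LPS. Cell-surface CD142 was quantified by ELISA at 24 h. Activity was fitted bidirectionally against DMSO baseline.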

Read-out in experiment [14]: Tumor necrosis factor (Homo sapiens) (UniProt P01375)
Kind of experiment: BSK_LPS_TNFa: BioMAP Diversity Plus: LPS Assay for Tumour Necrosis Factor alpha (TNFa) Biomarker Activity (AID 2283085).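 As to AC50: TNFa protein level quantified by ELISA in the co-culture.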 The settings on record: primary human HUVEC with PBMC; actives raise or lower the signal. The gist of the method: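 HUVEC/PBMC co-culture, LPS-stimulated; 24 h post-dose; TNFa by ELISA; gain or loss of signal fitted bidirectionally vs DMSO baseline.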

Read-out in experiment [15]: Vascular cell adhesion molecule 1 (VCAM1), VCAM1 (gene 7412)
The experiment in a line: BSK_LPS_VCAM1: BioMAP Diversity Plus: LPS Assay for Vascular cell adhesion molecule 1 (VCAM1) Biomarker Activity (AID 2283086). The settings on record: primary human HUVEC with PBMC; actives raise or lower the signal. The gist of the method:
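ELISA read-out of VCAM-1 at 24 h post-dosing in an LPS-driven HUVEC/PBMC primary human co-culture; gain or loss of signal fitted bidirectionally against DMSO baseline. Cytotoxicity tracked in parallel cultures by SRB total-protein staining.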

Read-out in a further experiment: CD38, CD38 (gene 952)
The experiment in a line: BSK_SAg_CD38: BioMAP Diversity Plus: SAg Assay for CD38 Biomarker Activity (AID 2283087). The settings on record: primary human HUVEC with PBMC; actives raise or lower the signal. The gist of the method:
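Measures CD38 on a human endothelial/PBMC co-culture driven by SEB and TSST-1, 24 h after compound exposure, using ELISA with fluorescence detection; DMSO defines baseline for bidirectional curve fitting.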

Read-out in experiment [16]: CD40, CD40 (gene 958)
Kind of experiment: BSK_SAg_CD40: BioMAP Diversity Plus: SAg Assay for CD40 Biomarker Activity (AID 2283088). The settings on record: primary human HUVEC with PBMC; actives raise or lower the signal. The gist of the method: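 Human umbilical vein endothelial cells co-cultured with PBMC; CD40 levels measured by ELISA with fluorescence read-out 24 h after chemical dosing. Gain or loss of signal fitted bidirectionally against DMSO baseline.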

Read-out in a further experiment: CD69, CD69 (gene 969)
Kind of experiment: BSK_SAg_CD69: BioMAP Diversity Plus: SAg Assay for CD69 Biomarker Activity (AID 2283089).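 As to AC50: cell surface CD69 protein quantified by ELISA with fluorescence detection.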 The settings on record: primary human HUVEC with PBMC; actives raise or lower the signal. In outline: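 Values derive from bidirectional fitting relative to DMSO vehicle. Cells: umbilical vein endothelium plus peripheral blood mononuclear cells, treated 24 h before fluorescent ELISA for CD69.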

Read-out in experiment [17]: Monocyte Chemoattractant Protein-1 (MCP1), CCL2 (gene 6347)
Kind of experiment: BSK_SAg_MCP1: BioMAP Diversity Plus: SAg Assay for Monocyte Chemoattractant Protein-1 (MCP1) Biomarker Activity (AID 2283090). As to conditions: primary human HUVEC with PBMC; actives raise or lower the signal. In outline:
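Values derive from bidirectional fitting of ELISA-measured MCP1 against DMSO controls. Readings were taken 24 h after dosing human vascular endothelial cells co-cultured with peripheral blood mononuclear cells under superantigen stimulation.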

Chain of E-selectin (Homo sapiens) (P16581 whole entry, looked up): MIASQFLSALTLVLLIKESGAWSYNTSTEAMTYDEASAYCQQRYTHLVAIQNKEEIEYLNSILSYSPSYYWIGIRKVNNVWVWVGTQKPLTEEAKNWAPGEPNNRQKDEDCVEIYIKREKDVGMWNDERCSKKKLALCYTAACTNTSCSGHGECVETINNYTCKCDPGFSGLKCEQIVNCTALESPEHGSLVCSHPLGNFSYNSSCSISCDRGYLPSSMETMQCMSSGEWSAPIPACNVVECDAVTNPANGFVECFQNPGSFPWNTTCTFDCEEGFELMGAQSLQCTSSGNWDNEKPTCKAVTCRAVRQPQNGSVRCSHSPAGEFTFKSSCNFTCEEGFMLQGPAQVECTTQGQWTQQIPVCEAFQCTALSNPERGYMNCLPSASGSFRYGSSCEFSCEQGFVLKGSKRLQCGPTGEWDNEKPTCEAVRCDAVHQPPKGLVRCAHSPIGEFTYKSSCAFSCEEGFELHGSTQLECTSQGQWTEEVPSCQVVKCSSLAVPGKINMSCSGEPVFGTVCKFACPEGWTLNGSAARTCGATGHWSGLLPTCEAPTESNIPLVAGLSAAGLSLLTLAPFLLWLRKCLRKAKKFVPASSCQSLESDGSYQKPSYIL
Chain of Tumor necrosis factor (Homo sapiens) (P01375 whole entry, looked up): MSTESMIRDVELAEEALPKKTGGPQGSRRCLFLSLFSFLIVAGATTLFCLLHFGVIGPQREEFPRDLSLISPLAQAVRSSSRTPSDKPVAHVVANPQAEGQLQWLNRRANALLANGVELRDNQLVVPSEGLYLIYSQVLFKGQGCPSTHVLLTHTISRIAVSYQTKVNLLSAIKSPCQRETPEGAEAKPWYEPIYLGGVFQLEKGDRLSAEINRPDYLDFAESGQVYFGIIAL

Take `COC(=O)c1ccccc1CS(=O)(=O)NC(=O)Nc1nc(OC)cc(OC)n1`: the outcome in [1] was “inactive”; in experiment [2] it was “inactive”; in experiment [3], “inactive”; in [4], “inactive”; with CD40, CD40 (gene 958) [5] it was “inactive”; in experiment [6], “inactive”. For the same molecule, the result in experiment [7], in experiment [8], in experiment [9], in [10], in [11] and in experiment [12] was inactive. In addition, the outcome in experiment [13] is “inactive”; in experiment [14], “inactive”; in experiment [15], “inactive”; with CD38, CD38 (gene 952) it was “inactive”; with CD40, CD40 (gene 958) [16] it was “inactive”; in experiment [17], “inactive”. In the experiment with CD69, CD69 (gene 969), the AC50 (commonly the concentration giving half of the maximal activity seen) was 5.03 µM (active).

Regarding `O=[N+]([O-])c1c(Cl)c(Cl)c(Cl)c(Cl)c1Cl`, the result in [1], in [2], in [7], in experiment [8], in experiment [9] and in experiment [10] was inactive. The outcome in experiment [11] is “inactive”; in experiment [13] it was “inactive”; in the experiment with CD38, CD38 (gene 952), “inactive”; in the experiment with CD40, CD40 (gene 958) [16], “inactive”; in the experiment with CD69, CD69 (gene 969), “inactive”; in experiment [17], “inactive”. For the same molecule, the AC50 was 15.7 µM (active) in [3]; 31 µM (active) in [4]; 17.9 µM (active) with CD40, CD40 (gene 958) [5]; 31.1 µM (active) in experiment [6]; 22.4 µM (active) in experiment [12]; 25.9 µM (active) in [14]. The AC50 in [15] was 25.5 µM (active).

For `O=C(O)CCCOc1ccc(Cl)cc1Cl`, the outcome was “inactive” in experiment [1]; “inactive” in experiment [2]; “inactive” in experiment [3]; “inactive” in experiment [4]; “inactive” in the experiment with CD40, CD40 (gene 958) [5]; “inactive” in experiment [6]. Moreover, the outcome in experiment [7], in experiment [8], in experiment [9], in experiment [10], in [12] and in experiment [13] was inactive. Further, the outcome in experiment [14] was “inactive”; in [15] it was “inactive”; in the experiment with CD38, CD38 (gene 952) it was “inactive”; in the experiment with CD40, CD40 (gene 958) [16] it was “inactive”; in the experiment with CD69, CD69 (gene 969), “inactive”; in experiment [17], “inactive”. Further, the AC50 in experiment [11] is 15.2 µM (active).

Regarding `CCOC1Oc2ccc(OS(C)(=O)=O)cc2C1(C)C` (stereo unspecified), the outcome was “inactive” in experiment [1]; “inactive” in [2]; “inactive” in [3]; “inactive” in experiment [4]; “inactive” in the experiment with CD40, CD40 (gene 958) [5]; “inactive” in experiment [6]. The result in [7], in experiment [8], in experiment [9], in [10], in [11] and in [12] was inactive. Also, the outcome was “inactive” in experiment [13]; “inactive” in experiment [14]; “inactive” in [15]; “inactive” in the experiment with CD38, CD38 (gene 952); “inactive” with CD40, CD40 (gene 958) [16]; “inactive” in experiment [17]. In addition, the AC50 with CD69, CD69 (gene 969) is 18.4 µM (active).
